Screening data deposited in PubChem BioAssay by National Center for Advancing Translational Sciences (NCATS).
Sampled rows, rich in hits. Any-hit rate of the full collection: about 2.9%.
ATXN2 expr inh – inhibitors of ATXN2 expression. HEK-293 ATXN2-luciferase reporter, luminescence, 24 h. 360,000 tested, 0.72% active. Potency, µM (top dose mostly 57 µM), without a hit: at the highest dose activity change, negative = inhibition, most hits filed as inhibitors; further: on the % scale 0 is the no-effect control and ±100 the full control effect; nearly all actives have a fitted effect of over 55% in size
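qHTS (up to 57 uM final) was run with 24 h compound exposure of reporter cells at 37 °C. Each well was multiplexed: SteadyGlo luminescence measured ATXN2-luciferase expression after a fluorogenic Gly-Phe-AFC viability readout (25 uM final).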
A549 tox-1 – kills or reduces viability of A549 cells in Nrf2 counter-screen. Potency, µM (doses to about 46 µM), inactives show at the top dose activity change, negative = cytotoxicity, most hits filed as inhibitors. A549 ARE-Fluc cells, CellTiter-Fluor viability, 18-24 h. AID 504648. 390,000 tested, 0.16% active; further: on the % scale 0 is the no-effect control and ±100 the full control effect
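A549 ARE_Fluc cells in 5% FBS OPTI-MEM were exposed to compounds in concentration-response for 18-24 h at 37 deg C. Viability was read by CellTiter-Fluor fluorescence (Ex 405/Em 525) after 30 min, before the luciferase read.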
ATXN viability – cell viability loss in ATXN counter-screen; S2 cells (HEK-293 line with an ATXN2-luciferase reporter) viability, CellTiter-Fluor protease fluorescence, 24 h; Potency, µM (highest dose often 56.7 µM), actives largely listed as cytotoxic; AID 651635; 400,000 tested, 0.49% active; further: nearly all actives have a fitted effect of over 40% in size
Nrf2 inh – blocks Nrf2 signaling; A549 ARE-Fluc reporter, luciferase luminescence, 18-24 h; Potency, µM (titrated, usually from 46 µM), inactives show at the highest dose activity change, negative = inhibition, actives largely listed as inhibitors; 360,000 tested, 2.1% active; AID 504444; further: on the % scale 0 is the no-effect control and ±100 the full control effect; nearly all actives have a fitted effect of over 60% in size
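Quantitative HTS in A549 cells stably bearing an antioxidant response element-firefly luciferase construct. Inhibition of Nrf2-driven transcription was scored by luminescence after 18-24 h of compound exposure at 37 °C.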
Nrf2 ARE act – activators of Nrf2 (ARE) signaling | AREc32 ARE-luciferase reporter (MCF7-derived line), luminescence, 24 h | Potency, µM (series often up to 46.1 µM), for inactives: at the highest dose activation, hits mostly activators | 410,000 tested, 0.31% active | AID 624171; further: % of control where 0% means no effect; nearly all actives have a fitted effect of over 65% in size
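ARE-driven firefly luciferase activity in AREc32 cells measured after a 24 hr compound exposure at 37 deg C, using Steady-Glo reagent and a 30 min room-temperature hold.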
FLuc counter 3 – firefly luciferase inhibition, Nrf2 hit validation; shares compounds with Nrf2 inh; purified firefly luciferase, luminescence inhibition; Potency, µM (doses to about 57.5 µM), for inactives: at the highest dose activity change, negative = inhibition, hits mostly inhibitors; 1,400 tested, 4% active; further: on the % scale 0 is the no-effect control and ±100 the full control effect; nearly all actives have a fitted effect of over 65% in size
Target sequence (P08659 whole entry, looked up): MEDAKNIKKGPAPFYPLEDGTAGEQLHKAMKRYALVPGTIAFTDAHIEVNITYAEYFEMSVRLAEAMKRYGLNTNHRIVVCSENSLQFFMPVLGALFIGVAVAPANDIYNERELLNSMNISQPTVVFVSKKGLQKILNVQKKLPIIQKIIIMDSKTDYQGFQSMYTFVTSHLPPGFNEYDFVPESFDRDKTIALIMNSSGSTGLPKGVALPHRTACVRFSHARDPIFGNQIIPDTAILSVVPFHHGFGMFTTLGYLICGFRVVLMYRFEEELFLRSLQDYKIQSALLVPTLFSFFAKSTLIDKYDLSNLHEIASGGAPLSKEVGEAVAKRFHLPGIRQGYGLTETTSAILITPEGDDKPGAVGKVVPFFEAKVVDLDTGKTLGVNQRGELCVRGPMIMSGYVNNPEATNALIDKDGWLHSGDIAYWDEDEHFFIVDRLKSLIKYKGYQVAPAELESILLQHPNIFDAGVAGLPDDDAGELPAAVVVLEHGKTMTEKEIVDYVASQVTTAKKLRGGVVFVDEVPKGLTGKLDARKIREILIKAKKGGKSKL
A549 tox-2 – counter-screen for Nrf2 inhibitors: cytotoxicity in A549 ARE cells; shares compounds with Nrf2 inh; A549 ARE-Fluc cells, cytotoxicity counterscreen; Potency, µM (doses to about 46.1 µM), inactives show at the top dose activity change, negative = cytotoxicity, most hits filed as inhibitors; 1,400 tested, 2% active;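 further: cells exposed to compounds for 18 to 24 hours; on the % scale 0 is the no-effect control and ±100 the full control effect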
Nrf2 ARE inh – Nrf2 inhibition confirmed, A549 ARE-luciferase. A549 ARE-firefly luciferase reporter, luminescence. Potency, µM (highest dose often 46.1 µM), for inactives: at the top dose activity change, negative = inhibition, most hits filed as inhibitors. 1,400 tested, 74% active. AID 720524. shares compounds with Nrf2 inh; further: on the % scale 0 is the no-effect control and ±100 the full control effect; nearly all actives have a fitted effect of over 65% in size
An asterisk follows results filed as active; i = inactive; ? = inconclusive; . = no result given; [ ] = dose if it differs, or a comment. The call rests on the fitted dose curve; in most records, active means well fitted curve in the direction sought with a large enough effect; inconclusive means small, poorly fitted or top-dose-only effect, or another doubt; inactive means no such curve, though single readings can be large; an effect the other way counts as inactive or inconclusive. Potency means the concentration at half of the fitted maximal effect.

SMILES | ATXN2 expr inh | A549 tox-1 | ATXN viability | Nrf2 inh | Nrf2 ARE act | FLuc counter 3 | A549 tox-2 | Nrf2 ARE inh
CC(=O)c1ccc(N2CCN(S(=O)(=O)c3cc(-c4onc(C)c4C)ccc3C)CC2)cc1 | . | -1% | . | 9.2µM* | 1% | 2% | 1% | 6.5µM*
COC(=O)C1=C(c2ccc(F)cc2OCc2ccccc2)C[C@@H]2CC[C@H]1N2C(=O)NCc1cccc(F)c1 | -31% | -18% | ? | ? | 0% | . | . | .
COc1ccc(OCCn2c(NC(=O)c3ccc(OC)cc3)nc3ccccc32)cc1 | 5% | -21% | i | ? | 3% | . | . | .
CC12CCC3C(CCC4(O)CC(O)CCC34C=NO)C1(O)CCC2C1=COC(=O)C1 (stereo not drawn) | ? | ? | ? | 0.058µM* | -3% | 1% | ? | 0.1µM*
CCN(CC)C(=O)c1ccc(NC(=O)c2cccc(S(=O)(=O)N3CCN(Cc4ccccc4)CC3)c2)cc1 | -17% | ? | i | 2.1µM* | 0% | 0% | -8% | 8.2µM*
COc1ccc(C(=O)C23CN4CN(CN(C4)C2)C3)cc1 | 4% | -8% | i | 0% | 0% | . | . | .
CN(C)CC/C=C1/c2ccccc2Sc2ccc(Cl)cc21 | -11% | 0% | ? | 3% | 5% | . | . | .
CNCCCc1ccccc1 | -5% | 17% | i | 1% | 0% | . | . | .
CC1OC(OC2C=C3CCC4C(CCC5(C)C(c6ccc(=O)oc6)CCC45O)C3(C)CC2)C(O)C(OC2OC(CO)C(O)C(O)C2O)C1O (stereo not drawn) | 0.0075µM* | ? | ? | 0.073µM* | -2% | 2% | ? | 0.0082µM*
CCCCNS(=O)(=O)c1ccc(OCC(=O)N2CCN(Cc3ccc4c(c3)OCO4)CC2)cc1 | -27% | ? | i | 4.6µM* | -1% | 4% | -4% | ?
CCCCCNc1c(C(=O)OCC)c(=O)[nH]c2ccccc12 | -11% | -27% | ? | ? | 3% | . | . | .
CC(C)N1CC=C(c2c[nH]c3ccccc23)CC1 | -8% | ? | i | 1.6µM* | 3% | -1% | -10% | .
CCOc1ccc(-c2c(C)n(-c3ccc(OCC)cc3)c3[n+]2CCCCC3)cc1 | ? | -1% | i | 2.6µM* | 7% | -1% | ? | 1.2µM*
C=C(C)[C@@]12OC3(c4ccccc4)O[C@@H]1C1[C@@H]4O[C@]4(CO)[C@@H](O)[C@]4(O)C(=O)C(C)=C[C@H]4[C@@]1(O3)[C@H](C)[C@H]2OC(=O)/C=C/C=C/c1ccccc1 (stereo partly drawn) | -10% | -26% | ? | 0.0052µM* | -2% | -1% | ? | 0.018µM*
CC(=Cc1csc(C)n1)[C@@H]1C[C@H]2O[C@@H]2CCC[C@H](C)[C@@H](O)[C@@H](C)C(=O)C(C)(C)[C@@H](O)CC(=O)O1 | -22% | . | . | . | . | . | . | .
CCNC(=O)C[C@@H]1N=C(c2ccc(Cl)cc2)c2cc(OC)ccc2-n2c(C)nnc21 | 63% | . | . | . | . | . | . | .
CC(C)(C)c1cc(C=C(C#N)C#N)cc(C(C)(C)C)c1O | ? | ? | ? | 0.65µM* | 0% | -3% | ? | 1.3µM*
O=C(COc1ccccc1Cl)N1CCCC(N2CCN(c3ccc(F)cc3)CC2)C1 (stereo not drawn) | -22% | 0% | i | 1% | 0% | . | . | .
CCN(CC)C1=NC(=[N+](CC)CC)c2ccccc21 | -36% | ? | i | 2.1µM* | 0% | 4% | -24% | 4.6µM*
CC(=NCCCN1CCOCC1)c1c(O)n(Cc2ccccc2)c(=O)[nH]c1=O | 7% | 16% | i | -9% | 0% | . | . | .
CCN(CC)C(=O)N[C@H]1C=C2c3cccc4[nH]cc(c34)C[C@@H]2N(C)C1 | . | . | i | . | . | . | . | .
COc1cc(OC)c(/C=C2\C(=O)Nc3ccccc32)c(OC)c1 | ? | -19% | ? | ? | 12% | . | . | .
C[C@]12CC[C@H]3[C@@H](CC[C@]4(O)C[C@@H](O)CC[C@]34C=O)[C@@]1(O)CC[C@@H]2C1=CC(=O)OC1 | 0.32µM* | ? | ? | 0.26µM* | -3% | 1% | -55% | 0.41µM*
C[C@H]1O[C@@H](OC2CC[C@]3(C=O)[C@H]4CC[C@]5(C)[C@@H](C6=CC(=O)OC6)CC[C@]5(O)[C@@H]4CC[C@]3(O)C2)CC2OC(C)(C)OC21 (stereo partly drawn) | . | ? | ? | 0.16µM* | -4% | -1% | ? | 0.065µM*
Cc1cn2c(=O)cc(COC(=O)c3ccccc3F)nc2s1 | 14% | 1% | i | ? | 4% | . | . | .
SMILES | ATXN2 expr inh | A549 tox-1 | ATXN viability | Nrf2 inh | Nrf2 ARE act | FLuc counter 3 | A549 tox-2 | Nrf2 ARE inh
CC1=CC(O)C(O)C2(C)C1CC1OC(=O)CC3C(C)C(O)C(=O)C2C13CO (stereo not drawn) | -9% | ? | i | 2.1µM* | -2% | 3% | -29% | .
Cc1cc(SCc2sc(-c3ccc(C(F)(F)F)c(F)c3)nc2C)ccc1OCC(=O)O | 15% | . | . | . | . | . | . | .
CC(C)(O)/C=C/C(=O)[C@](C)(O)C1[C@H](O)C[C@@]2(C)C3CC=C4C(C[C@H](O)[C@@H](O)C4(C)C)[C@]3(C)C(=O)C[C@]12C (stereo partly drawn) | ? | ? | ? | 0.41µM* | 13% | 1% | ? | 1.3µM*
CC12CCC3C(CCC4(O)CC(O)CCC34C=O)C1(O)CCC2C1=CC(=O)OC1 (stereo not drawn) | 1.8µM* | ? | ? | 0.46µM* | -3% | 2% | ? | 0.41µM*
Cc1ccc(-c2cc(-c3ccc(C)cc3)[n+](C)o2)cc1 | -35% | ? | i | 5.2µM* | 0% | -20% | -17% | 3.7µM*
CC(=O)O[C@H]1CC[C@]2(C=O)C3CC[C@]4(C)[C@@H](C5=CC(=O)OC5)CC[C@]4(O)C3CC[C@]2(O)C1 (stereo partly drawn) | . | -25% | . | 0.26µM* | . | 4% | ? | 0.37µM*
